Nrf2 block: Nrf2 pathway inhibition; A549 ARE-Fluc reporter, luciferase luminescence, 18-24 h; Potency, µM (top dose mostly 46 µM), for the others: top-dose activity change, negative = inhibition, hits mostly inhibitors; actives 2.1% (n = 360,000); further: on the % scale 0 is the no-effect control and ±100 the full control effect; nearly all actives have a fitted effect of over 60% in size
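Reporter: ARE-Fluc in A549. Exposure: 18-24 h, 37 °C, 5% CO2, 5% FBS OPTI-MEM. Readouts: fluorescent cytotoxicity (CellTiter-Fluor), then luminescent Nrf2 signal after BugLite.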
Nrf2 activator: activators of Nrf2 (ARE) signaling; AREc32 ARE-luciferase reporter (MCF7-derived line), luminescence, 24 h; actives 0.31% (n = 410,000); Potency, µM (titrated, usually from 46.1 µM), without a hit: at the highest dose activation, actives largely listed as activators; further: % of control where 0% means no effect; nearly all actives have a fitted effect of over 65% in size
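Each well held 1000 AREc32 cells, which were incubated with compound for 24 hr at 37 deg C after overnight attachment, and ARE reporter activity was quantified by firefly luciferase luminescence.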
A549 tox: kills or reduces viability of A549 cells in Nrf2 counter-screen. A549 ARE-Fluc cells, CellTiter-Fluor viability, 18-24 h. Potency, µM (top dose mostly 46 µM), for the others: at the top dose activity change, negative = cytotoxicity, most hits filed as inhibitors. actives 0.16% (n = 390,000). AID 504648; further: on the % scale 0 is the no-effect control and ±100 the full control effect
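Cytotoxicity counterscreen: CellTiter-Fluor fluorescence was measured in A549 ARE_Fluc cells after 18-24 h of compound exposure in a concentration series. The subsequent BugLite luminescent read reports ARE-luciferase activity.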
ATXN viability: reduces viability in counter-screen for ATXN expression inhibitors; S2 cells (HEK-293 line with an ATXN2-luciferase reporter) viability, CellTiter-Fluor protease fluorescence, 24 h; Potency, µM (highest dose often 56.7 µM), hits mostly cytotoxic; actives 0.49% (n = 400,000); AID 651635; further: nearly all actives have a fitted effect of over 40% in size
ATXN2 expr inh: ATXN2 expression inhibition; actives 0.72% (n = 360,000); HEK-293 ATXN2-luciferase reporter, luminescence, 24 h; Potency, µM (highest dose often 57 µM), without a hit: at the highest dose activity change, negative = inhibition, hits mostly inhibitors; further: on the % scale 0 is the no-effect control and ±100 the full control effect; nearly all actives have a fitted effect of over 55% in size
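qHTS (up to 57 uM final) was run with 24 h compound exposure of reporter cells at 37 °C. Each well was multiplexed: SteadyGlo luminescence measured ATXN2-luciferase expression after a fluorogenic Gly-Phe-AFC viability readout (25 uM final).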
Starred values were filed as active, the others as inactive; i = inactive; ? = inconclusive; nt = no result given; ! = repeats disagree; [ ] = another dose, or the depositor's remark. Rows were chosen to be rich in hits. Some 2.9% of all compounds tested hit in one or more screens of this group. The call rests on the fitted dose curve; in most records, active means well fitted curve in the direction sought with a large enough effect; inconclusive means small, poorly fitted or top-dose-only effect, or another doubt; inactive means no such curve, though single readings can be large; an effect the other way counts as inactive or inconclusive. Potency means the concentration at half of the fitted maximal effect.

SMILES	Nrf2 block	Nrf2 activator	A549 tox	ATXN viability	ATXN2 expr inh
O=C/C(=C\Nc1ccccn1)c1nc2ccccc2o1	?	13µM*	6%	i	27%
OC(CNCC1CCCO1)Cn1c2ccc(Cl)cc2c2cc(Cl)ccc21 (configuration not stated)	2%	-2%	-24%	?	?
N#CC1(c2cccc(C(=O)Nc3cc(Oc4ccc5nc(NC(=O)C6CC6)sc5n4)ccc3F)c2Cl)CC1	nt	nt	nt	nt	-10%
Cc1ccc(NC(=O)O/N=C/c2c(C)nn(C(C)(C)C)c2C)cc1Cl	0.33µM*	-3%	1%	i	-81%
O=C(CCC(=O)OCC(F)(F)C(F)F)Nc1ccc(Cl)cc1	1%	0%	nt	i	-11%
Cc1c(C(=O)NCC2CCCN(C)C2)cnn1-c1ncc2c(n1)-c1ccccc1CCC2 (configuration not stated)	nt	nt	nt	i	nt
COc1cc2c(cc1OC)CN(C(=O)CCOc1ccccc1C)CC2	-12%	0%	?	i	-28%
O=C1c2ccccc2-c2onc3ccc(Oc4ccccc4)c1c23	?	7.1µM*	?	nt	?
COc1ccccc1CN(Cc1c(Cl)cccc1Cl)S(=O)(=O)c1ccc(Br)cc1	nt	1%	-1%	nt	nt
CCC(=O)NC(c1ccc(OC)cc1)c1cc(Cl)c2cccnc2c1O (configuration not stated)	26µM*	-1%	-10%	i	?
COc1ccc(OC)c(-c2csc(NC(=O)Cc3cccs3)n2)c1	16µM*	7%	-6%	?	-1%
CC(C)(C)OC(=O)NCC(=O)NNC(=O)c1nc2ccccc2[nH]1	-5%	nt	7%	nt	nt
Cc1ccc(NS(=O)(=O)c2ccc3c(c2)CCO3)cc1C	?	nt	-1%	nt	nt
Cc1ccc(-n2nc(C)c(C(=O)NCCCN3CCN(c4cccc(Cl)c4)CC3)c2-n2cccc2)cc1	16µM*	-1%	?	nt	nt
CC(C)N1CCc2c(sc(NC(=O)c3nc4ccccc4s3)c2C(N)=O)C1	?	1%	-23%	i	-8%
COc1cc(CNCCc2ccc(S(N)(=O)=O)cc2)ccc1OCc1ccc(Cl)cc1	23µM*	8%	?	22µM*	18µM*
CCC(=O)NC[C@H](Cc1ccc(OCCc2nc(-c3ccccc3)oc2C)cc1)NC(C)=CC(=O)c1ccc(C(F)(F)F)cc1	nt	nt	nt	nt	22µM*
Cc1ccc(Sc2ccc([N+](=O)[O-])cc2[N+](=O)[O-])nc1	2%	16µM*	-12%	i	nt
CC(=O)c1ccc(NC(=O)C2CCCN2S(=O)(=O)c2ccc(F)cc2)cc1 (configuration not stated)	7%	-1%	3%	i	2%
CC(C)C(NS(C)(=O)=O)c1nnc2n1CCN(Cc1ccc3cccnc3c1)CC2 (configuration not stated)	nt	nt	nt	i	nt
Cc1[nH]nc2c1C1(C(=O)N(Cc3ccc(Cl)cc3)c3ccccc31)C(C#N)=C(N)O2 (configuration not stated)	21µM*	0%	-6%	i	?
O=C(c1ccccc1)N1CCSc2sccc2C1=O	-5%	-2%	-1%	i	4.7µM*
COc1ccc(-c2noc(CSc3nnc(Cc4ccccc4)n3-c3cccc(C)c3)n2)cc1OC	?	4%	-8%	i	-17%
COc1ccccc1CNC(=O)c1cn(C)c2ccc(S(=O)(=O)N3CCC(C)CC3)cc2c1=O	-9%	-1%	6%	i	12%
Cc1ccn2c(CC(C)(C)C)c(-c3ccc(F)cc3)nc2c1	nt	15%	nt	25µM*	?
SMILES	Nrf2 block	Nrf2 activator	A549 tox	ATXN viability	ATXN2 expr inh
C/C(=N\NC(=O)c1ccc(CN(C)S(=O)(=O)c2ccc(C)cc2)cc1)c1ccc(OC(F)F)cc1	5.2µM*	0%	-18%	?	?
COc1ccc(C(=O)C[n+]2ccc3ccccc3c2C)cc1	?	9%	-15%	?	24%
COC(=O)c1ccccc1NC1=C/C(=N\S(=O)(=O)c2cccs2)c2ccccc2C1=O	-5%	13%	?	7.1µM*	4µM*
CN(CCO)C(=O)c1cn(C2CCCN(Cc3cccc4ccccc34)C2)nn1 (configuration not stated)	nt	nt	nt	i	nt
CN1CCN(c2ncnc3c2[nH]c2ccc(F)cc23)CC1	-6%	5%	3%	i	?
C#Cc1ccc(-c2ccccc2F)cc1	nt	nt	nt	i	6%
CC(C)Nc1nc(C#N)nc(Nc2ccccc2)n1	19%	nt	-1%	nt	nt
CCO/C=N/Nc1nc(C(F)(F)F)nc2c1cnn2Cc1ccccc1	23µM*	0%	-19%	i	-18%
O=C(NCc1nnc2n1CCN(Cc1cc3c(cc1Cl)OCO3)CC2)C1CCOC1 (configuration not stated)	nt	nt	nt	i	nt
COc1ccc(Cn2c(C(=O)O)c(CNCCc3cc(OC)ccc3OC)c3ccc(C)cc32)cc1	?	-1%	?	nt	?
Cc1nn(C)cc1CNC(=O)/C=C/c1cnn(C)c1	-5%	0%	-2%	i	-1%
O=C(CNC(=O)c1ccncc1)N/N=C/c1cc(Br)ccc1O	10%	0%	1%	?	?
CS(=O)(=O)c1ncc(Cl)c(C(=O)N(Cc2ccc(Cl)cc2)Cc2ccco2)n1	23µM*	-4%	?	nt	5.6µM*
CN(C)c1ccc(C(C(=O)NC2CCCCC2)N(Cc2ccco2)C(=O)c2snc(C(N)=O)c2N)cc1 (configuration not stated)	15µM*	3%	?	i	-27%
O=C(Nc1ccc(F)c(Cl)c1)c1nsc(Cl)c1Cl	4%	3.2µM*	-2%	i	nt
O=C(NCC1CCCN1S(=O)(=O)c1cccs1)c1ccc(F)cc1 (configuration not stated)	-19%	0%	2%	i	-9%
Cc1cccc2cc(C#N)c(NCCNC(=O)NC3CCCCC3)nc12	9.2µM*	0%	-10%	i	-15%
CC1Cc2ccccc2N1C(=O)CSc1nnc(-c2ccccc2Cl)o1 (configuration not stated)	-29%	1.8µM*	0%	i	-10%
Cc1ccccc1NC(=O)c1ccc(N/N=C/c2ccccc2O)c([N+](=O)[O-])c1	12%	-1%	-3%	?	-2%
Cn1nccc1C(=O)NCC1CCC2(CCN(Cc3cccc4ncccc34)CC2)O1 (configuration not stated)	nt	nt	nt	i	nt
CN1CCN(c2cc(-c3cc(O)c4ncccc4c3)ccn2)CC1	5%	0%	-2%	?	10µM*
